An excerpt weighted towards active compounds, which were near 0.71% of everything screened.
TRb SRC2 PPI: disrupts binding of human TR beta to SRC2; TRbeta-SRC2 peptide binding, fluorescence polarization; receptor liganded with 1 µM T3; actives 0.065% (n = 280,000); P10828; Potency, µM (series often up to 106 µM), for the others: top-dose activity change, negative = inhibition, usual class: inhibitors;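 note: potency is the fitted concentration of half-maximal effect; plate controls were bound peptide for no effect and peptide without receptor for full effect; nearly all actives have a fitted effect of over 50% in size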
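Quantitative HTS by FP: 0.6 uM TRb LBD, 20 nM labeled SRC2 20-mer, 1 uM T3, 5% DMSO; 5 hr ambient incubation; % activity per concentration and potencies from concentration series.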
GoLoco inh red: blocks human Gai1 binding to RGS12 GoLoco peptide, red readout; P63096; Gai1:RGS12 GoLoco peptide FP, rhodamine, 10 min; Potency, µM (doses to about 61.6 µM), for inactives: top-dose activity, negative = inhibition, actives largely listed as inhibitors; AID 880; actives 0.44% (n = 230,000); active = well fitted inhibition curve with a large enough effect, not every such curve was filed as active; inactive = no such curve, though single readings can be large or run the other way; note: potency is the fitted concentration of half-maximal effect; % is set by controls: 0 for no effect and ±100 for the full control effect; nearly all actives have a fitted effect of over 30% in size
Target sequence (P63096 whole entry, looked up): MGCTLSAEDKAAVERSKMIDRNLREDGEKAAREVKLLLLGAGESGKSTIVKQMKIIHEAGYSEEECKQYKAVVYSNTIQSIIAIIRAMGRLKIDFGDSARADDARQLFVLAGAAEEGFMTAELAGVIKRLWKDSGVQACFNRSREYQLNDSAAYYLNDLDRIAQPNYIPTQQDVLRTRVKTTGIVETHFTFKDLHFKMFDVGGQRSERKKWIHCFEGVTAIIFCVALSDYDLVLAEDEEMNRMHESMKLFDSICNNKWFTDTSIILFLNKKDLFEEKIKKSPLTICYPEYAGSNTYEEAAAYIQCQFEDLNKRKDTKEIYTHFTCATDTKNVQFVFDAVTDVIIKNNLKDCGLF
TR SRC2 fluor cs: counter-screen for TRb-SRC2 inhibitors: fluorescence interference | TRb/SRC2 Texas Red total fluorescence interference | Potency, µM (series often up to 106 µM), inactives show top-dose fluorescence change, negative = quenching | actives 0.29% (n = 280,000) | AID 1479; active = well fitted curve in either direction with a large enough effect; inconclusive = small, poorly fitted or top-dose-only effect; note: potency is the fitted concentration of half-maximal effect; % is set by controls: 0 for no effect and ±100 for the full control effect
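Human TRb ligand-binding domain at 0.6 uM with 20 nM Texas Red SRC2 peptide in Tris buffer containing 1 uM T3 and 5% DMSO, incubated with compound 5 h at ambient temperature. Total fluorescence (555/632 nm) calculated as parallel + 2 × perpendicular.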
CBFb-RUNX1 inh: CBF-beta/RUNX1 interaction disruption; Potency, µM (top dose mostly 59.8 µM), for inactives: at the highest dose activity, negative = inhibition, hits mostly inhibitors; AlphaScreen CBFb-His/RUNX1-biotin binding, biochemical; Q01196+Q13951; 230,000 tested, under 10 active; note: % of control where 0% means no effect
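AlphaScreen binding: CBFb-His and RUNX1-biotin (30 nM each) preincubated 20 min, compound added for 15 min, then nickel and streptavidin beads for 90 min, all at room temperature. Disruption of the interaction by any mechanism counts as activity.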
Epigenetic reg: epigenetic control regulation, reporter derepression. murine LDR cells, GFP reporter derepression, 30 h. Potency, µM (highest dose often 53.9 µM), without a hit: top-dose GFP activation, actives largely listed as activators. actives 0.2% (n = 280,000). AID 1865; note: potency is the fitted concentration of half-maximal effect; % of control where 0% means no effect; nearly all actives have a fitted effect of over 60% in size
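In this reporter-derepression format, murine cells bearing a silenced integrated CMV-GFP locus incubate with test compound (30 h, 37 C), then are washed and imaged; fluorescent objects of 20–120 um count as induced cells.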
* hit, by the source's call; ! = not active in a repeat; [ ] = another dose, or the depositor's remark. Unless noted, calls come from the whole dose curve; as a rule, active = well fitted curve in the direction sought with a large enough effect; inconclusive = small, poorly fitted or top-dose-only effect, or another doubt; inactive = no such curve, though single readings can be large; an effect the other way counts as inactive or inconclusive.

Screening CN(C)c1ccc(-c2nc(NC3CCNCC3)c3ccccc3n2)cc1 returned TRb SRC2 PPI 1.5%, GoLoco inh red -3.6%, TR SRC2 fluor cs -7.1% and Epigenetic reg 2.82µM*.
For C=CC1=C2C=C(C3CC3)N(CCCOC(C)C)C=C2C(=O)C(C)(OC(=O)c2ccco2)C1=O (centres undefined) the results were TRb SRC2 PPI -1.5%[11.2 µM], GoLoco inh red -10.2%[14.2 µM], TR SRC2 fluor cs -13.0%[11.2 µM] and CBFb-RUNX1 inh -1.1%[13.1 µM].
Cc1ccc(/C=C2/NC(=O)N(Cc3ccccc3F)C2=O)s1 was read as TRb SRC2 PPI -2.2%, GoLoco inh red 128.1%, TR SRC2 fluor cs -0.5%, CBFb-RUNX1 inh 9.1% and Epigenetic reg 3.55µM*.
For CCCC(=O)NC(c1ccccc1OC)c1ccc2cccnc2c1O (centres undefined) the results were TRb SRC2 PPI -0.5%, GoLoco inh red 16.6%, TR SRC2 fluor cs -2.5%, CBFb-RUNX1 inh -18.1% and Epigenetic reg 7.08µM*.
For COC(=O)C1=CO[C@@H](C)[C@@H]2CN3CCc4c([nH]c5ccccc45)[C@@H]3C[C@H]12 the results were TRb SRC2 PPI -1.9%, TR SRC2 fluor cs 15.7% and CBFb-RUNX1 inh -16.3%.
Nc1cc([N+](=O)[O-])ccc1Nc1ccc(O)cc1 was read as TRb SRC2 PPI -5.7%, GoLoco inh red 1.3%, TR SRC2 fluor cs -2.8%, CBFb-RUNX1 inh inconclusive and Epigenetic reg -0.9%.
COC(=O)N1CCC2(CC1)CN(c1cccc(-c3ccccc3)c1)C2 was read as GoLoco inh red 5.1%.
For COc1ccccc1-c1cc(C(=O)NCc2ccccc2)c2c(-c3ccc(C)cc3)[nH]nc2n1 the results were TRb SRC2 PPI -1.3%, TR SRC2 fluor cs -14.0% and Epigenetic reg -1.3%.
For COc1cc(OC)c(-c2cc(C(=O)NCc3ccc(F)cc3)c3c(-c4ccccc4)[nH]nc3n2)cc1OC the results were TRb SRC2 PPI -27.1%, TR SRC2 fluor cs 3.55µM*[quencher] and Epigenetic reg -1.6%.
Screening CC(C)CC(=O)NC(c1cccs1)c1ccc2cccnc2c1O (centres undefined) returned TRb SRC2 PPI -5.5%, GoLoco inh red -0.4%, TR SRC2 fluor cs -1.9%, CBFb-RUNX1 inh 8.0% and Epigenetic reg -1.1%.
For O[C@@H](c1cc(-c2ccc(Cl)cc2)nc2ccccc12)C1CCCCN1 (some centres undefined) the results were GoLoco inh red 0.6%[14.2 µM].
CCCCCCCCCCCCC/C=C/[C@@H](O)[C@@H](N)COP(=O)(O)O was read as TRb SRC2 PPI 4.5%, GoLoco inh red 22.4µM*!, TR SRC2 fluor cs 0.3%, CBFb-RUNX1 inh 2.4% and Epigenetic reg 4.8%.
COc1ccc(NC(=O)c2nc3nc(C)cc(C(F)F)n3n2)c(C)c1 was read as TRb SRC2 PPI 0.2%, TR SRC2 fluor cs inconclusive and Epigenetic reg -1.0%.
`O=[n+]1ccn([O-])c2ccccc21` gave TRb SRC2 PPI 5.4% and TR SRC2 fluor cs -1.9%.
Screening CCOCc1cc(CN2CCN(c3ccccc3OC)CC2)c(O)c2ncccc12 returned TRb SRC2 PPI 1.3%, TR SRC2 fluor cs -1.8% and Epigenetic reg inconclusive.
For FC(F)(F)c1nc2cc3nc4ccccc4[nH]c3cc2n1 the results were TRb SRC2 PPI inconclusive, GoLoco inh red 15.8µM*, TR SRC2 fluor cs -4.6%, CBFb-RUNX1 inh -9.9% and Epigenetic reg -1.2%.
For O=C(NCCN1CCCC1)c1ccc(Cc2nc3ccccc3[nH]2)cc1 the results were Epigenetic reg 2.8%.
`COc1cccc(NC(=O)C(=O)NCC(c2cccnc2)N2CCN(c3ccccc3)CC2)c1` (centres undefined) gave TRb SRC2 PPI -17.1%, TR SRC2 fluor cs 100µM*[quencher] and Epigenetic reg 3.2%.
For COCC(=O)NCc1ccc2c(c1)cc(C)n2C the results were TRb SRC2 PPI -5.2%, GoLoco inh red -3.8%, TR SRC2 fluor cs 2.5%, CBFb-RUNX1 inh 1.9% and Epigenetic reg 1.1%.
COc1cc(/C=C(\C#N)c2nc3ccccc3[nH]2)cc(Cl)c1OCc1ccccc1Cl was read as TRb SRC2 PPI -9.9%, TR SRC2 fluor cs 2.5% and Epigenetic reg 11.2µM*.
Screening CC(C)OCC1CO1 (centres undefined) returned TRb SRC2 PPI -4.1%, GoLoco inh red 25.1µM*, TR SRC2 fluor cs -1.1% and CBFb-RUNX1 inh 7.5%[21.7 µM].
Screening COc1cccc(NC(=O)CC(C)S(=O)(=O)c2ccc3c(c2)NC(=O)CO3)c1 (centres undefined) returned TRb SRC2 PPI -11.5%, TR SRC2 fluor cs 20µM*[quencher] and Epigenetic reg 1.2%.
For CCN(CC)S(=O)(=O)c1cc([N+](=O)[O-])ccc1N=Nc1c(O)[nH]c2ccccc12 the results were TRb SRC2 PPI 8.4%, GoLoco inh red 19.5%, TR SRC2 fluor cs -1.1%, CBFb-RUNX1 inh 3.5% and Epigenetic reg 17.8µM*.
`CCCCCCC(C)(C)S` gave TRb SRC2 PPI -0.7%[201 µM] and TR SRC2 fluor cs -5.6%[201 µM].
`CN1CCS/C1=C\C=C1/SC(=S)N(CC(=O)O)C1=O` gave TRb SRC2 PPI 2.9%, GoLoco inh red 52.7%, TR SRC2 fluor cs 0.2%, CBFb-RUNX1 inh -9.3% and Epigenetic reg -0.3%.
For C[Si]1(C)O[Si](C)(C)O[Si](C)(C)O1 the results were TRb SRC2 PPI 6.8%[201 µM] and TR SRC2 fluor cs -0.2%[201 µM].
For CSc1nc2c(c(=O)[nH]1)C(c1cccc(F)c1F)CC(=O)N2 (centres undefined) the results were TRb SRC2 PPI 0.2%, TR SRC2 fluor cs 6.4% and Epigenetic reg 4.8%.
Screening Nc1ncncc1-c1ccc2ccccc2c1 returned TRb SRC2 PPI 7.7%, GoLoco inh red 0.2%, TR SRC2 fluor cs 0.1%, CBFb-RUNX1 inh 8.1% and Epigenetic reg -0.9%.
For COc1cc(=O)n(C)c2c(OC[C@@H](O)C(C)(C)O)cccc12 the results were TRb SRC2 PPI 3.2%[53 µM], GoLoco inh red 3.6%[21.6 µM], TR SRC2 fluor cs -5.7%[53 µM], CBFb-RUNX1 inh 13.8%[21.7 µM] and Epigenetic reg 1.1%[16.9 µM].
Screening COc1ccc(C(=O)OCC[N+]2(C)CCOCC2)cc1 returned TRb SRC2 PPI 1.0%, GoLoco inh red 7.94µM*, TR SRC2 fluor cs 2.3%, CBFb-RUNX1 inh 2.0% and Epigenetic reg 2.6%.
`O=c1[nH]c2cc3ccccc3cc2nc1C(F)(F)F` gave TRb SRC2 PPI -11.4%, GoLoco inh red 7.3%, TR SRC2 fluor cs -1.1%, CBFb-RUNX1 inh -3.5% and Epigenetic reg -4.8%.
CCC1=C(c2ccc(C)cc2)S(=O)(=O)N=C1N1CCC(C(=O)N2CCCCC2)CC1 was read as TRb SRC2 PPI 0.2%, TR SRC2 fluor cs -3.1% and Epigenetic reg 0.0%.
